# Assay results as given in PubChem BioAssay.
# The source made the active and inactive calls. Unless noted, no rule for the calls is given here.
# Assays:
# [1] = HepG2 liver cancer cell viability effects, profiling panel, resazurin fluorescence, 24 h, PK04 Diversity Set (AID 1172); conditions: higher = more signal
# [2] = basal S. cerevisiae growth modulation, no modifier, primary screen, OD600, strain BY4716, 24 h, basal condition (AID 1173); conditions: OD600, 24 h, higher = more signal, called active from +8 up or from −8 down
# [3] = MM1S myeloma cell viability, profiling panel, resazurin fluorescence, basal, 24 h, PK04 Diversity Set (AID 1174); conditions: higher = more signal, called active from +8 up or from −8 down;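 also: MM1S multiple myeloma cell line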
# [4] = molecular target: Dihydroorotate dehydrogenase (quinone), mitochondrial (Plasmodium falciparum (isolate 3D7)) (UniProt Q08210); experiment: PfDHODH enzyme inhibitors, primary screen, biochemical, C-terminal His tag, absorbance 600 nm (AID 1175); conditions: DCIP absorbance 600 nm, higher = more signal, called active from +8 up or from −8 down;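 also: recombinant parasite enzyme with a five histidine tag at its C terminus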
# Chain of Dihydroorotate dehydrogenase (quinone), mitochondrial (Plasmodium falciparum (isolate 3D7)) (Q08210 whole entry, looked up): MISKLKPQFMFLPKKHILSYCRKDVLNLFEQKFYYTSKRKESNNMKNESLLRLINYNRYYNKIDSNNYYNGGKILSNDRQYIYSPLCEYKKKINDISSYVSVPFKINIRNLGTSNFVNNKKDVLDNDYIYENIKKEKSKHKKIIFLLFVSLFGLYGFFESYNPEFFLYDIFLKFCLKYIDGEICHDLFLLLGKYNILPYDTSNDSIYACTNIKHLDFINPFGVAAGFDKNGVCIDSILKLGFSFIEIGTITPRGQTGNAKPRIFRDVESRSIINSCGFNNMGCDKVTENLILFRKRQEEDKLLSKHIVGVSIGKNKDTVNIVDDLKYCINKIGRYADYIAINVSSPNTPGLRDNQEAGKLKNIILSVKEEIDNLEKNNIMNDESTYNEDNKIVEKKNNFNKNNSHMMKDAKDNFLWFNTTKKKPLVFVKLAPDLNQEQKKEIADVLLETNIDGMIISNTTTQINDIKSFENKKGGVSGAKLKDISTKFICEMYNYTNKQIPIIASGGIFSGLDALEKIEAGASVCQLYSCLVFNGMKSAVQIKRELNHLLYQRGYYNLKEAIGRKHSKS
# [5] = P. aeruginosa biofilm formation inhibitors, primary screen, strain PAO1, LB-PBS medium, absorbance 600 nm (AID 1176); conditions: P. aeruginosa PAO1 growth/biofilm, A600, 12 h; higher = more signal
# [6] = S. cerevisiae RM11-1a growth modifiers, primary screen, strain RM11-1a, OD600, basal, 24 h (AID 1177); conditions: OD600, 24 h, higher = more signal, called active from +8 up or from −8 down;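 also: cultures grown under basal conditions with no added stressor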
# [7] = E. coli acrAB mutant growth effects, primary screen, E. coli filamentation inducers, strain DRC39, OD650, 24 h (AID 1178); conditions: higher = more signal, called active from +8 up or from −8 down;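 also: growth measured as culture turbidity by optical density at 650 nm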
# [8] = E. coli acrAB mutant growth effects, primary screen, E. coli filamentation inducers, strain DRC39, OD650, 48 h (AID 1179);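 also: screen aims at cell division blockers that make cells filament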; conditions: E. coli DRC39 delta-acrAB growth, higher = more signal, called active from +8 up or from −8 down
# [9] = RPMI8226 myeloma cell viability, profiling panel, resazurin fluorescence, basal, 24 h, PK04 Diversity Set (AID 1180); conditions: higher = more signal;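 also: RPMI8826 multiple myeloma cell line at 5000 cells per well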
# [10] = molecular target: E3 ubiquitin-protein ligase XIAP (Homo sapiens) (UniProt P98170); experiment: XIAP binders, primary screen, biophysical, small-molecule microarray, fluorescence 635 nm (AID 1181); conditions: small-molecule microarray binding, higher = more signal;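 also: score merges 667 nm emission and signal to noise over triplicate slides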
# Chain of E3 ubiquitin-protein ligase XIAP (Homo sapiens) (P98170 whole entry, looked up): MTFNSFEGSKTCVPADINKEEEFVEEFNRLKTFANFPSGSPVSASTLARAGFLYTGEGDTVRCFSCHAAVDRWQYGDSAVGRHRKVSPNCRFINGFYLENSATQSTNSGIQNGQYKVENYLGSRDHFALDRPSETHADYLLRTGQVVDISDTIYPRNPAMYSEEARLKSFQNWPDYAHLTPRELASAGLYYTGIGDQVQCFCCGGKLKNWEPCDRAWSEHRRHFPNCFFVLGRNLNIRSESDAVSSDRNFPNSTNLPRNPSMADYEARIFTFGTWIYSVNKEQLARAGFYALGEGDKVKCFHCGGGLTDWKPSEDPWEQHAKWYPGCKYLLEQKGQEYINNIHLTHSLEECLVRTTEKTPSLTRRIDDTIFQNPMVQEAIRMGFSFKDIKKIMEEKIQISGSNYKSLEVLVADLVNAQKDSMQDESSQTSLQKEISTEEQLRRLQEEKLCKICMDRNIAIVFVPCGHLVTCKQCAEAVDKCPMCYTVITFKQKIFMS
# [11] = test system: XIP peptide (Xip251-270) binding; experiment: small-molecule binders of XIP peptide, primary screen, biochemical, small-molecule microarray, fluorescence 635/667 nm, 0.1 µg/mL protein (AID 1182); conditions: fluorescent protein binding, 635 nm, higher = more signal, called active from +8 up or from −8 down
# [12] = test system: XIP peptide (Xip251-270); experiment: small-molecule binders of XIP peptide, primary screen, biochemical, small-molecule microarray, fluorescence 635/667 nm, 0.5 µg/mL protein (AID 1183); conditions: small-molecule microarray binding, fluorescence 635 nm; higher = more signal
# [13] = Plasmodium falciparum growth inhibition, primary screen, strain 3D7, DAPI fluorescence, 100 nL (AID 1184);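 also: parasites grown inside human red blood cells in medium with human serum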; conditions: P. falciparum 3D7 growth, 3 d, higher = more signal
# [14] = molecular target: Homeobox protein Hox-A13 (Mus musculus) (UniProt Q62424); experiment: inhibitors of HoxA13-DNA binding, primary screen, biochemical, fluorescence polarization, labeled oligonucleotide (AID 1185); conditions: 15 min, higher = more signal, called active from +8 up or from −8 down
# Chain of Homeobox protein Hox-A13 (Mus musculus) (Q62424 whole entry, looked up): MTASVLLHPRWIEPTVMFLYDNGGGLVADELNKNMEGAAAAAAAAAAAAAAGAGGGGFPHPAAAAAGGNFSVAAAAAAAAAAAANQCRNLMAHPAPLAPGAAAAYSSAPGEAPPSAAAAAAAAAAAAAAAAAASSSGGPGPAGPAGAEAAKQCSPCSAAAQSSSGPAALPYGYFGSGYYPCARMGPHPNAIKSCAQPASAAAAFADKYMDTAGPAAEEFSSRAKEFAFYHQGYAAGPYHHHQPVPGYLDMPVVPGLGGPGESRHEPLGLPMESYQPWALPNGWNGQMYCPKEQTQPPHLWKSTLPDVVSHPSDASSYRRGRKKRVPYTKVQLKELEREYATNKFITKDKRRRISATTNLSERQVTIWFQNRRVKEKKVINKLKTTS
# [15] = inhibitors of hydroxyurea-induced Chk1 phosphorylation, primary screen, imaging, HeLa, phospho-Chk1 antibody, percent positive cells (AID 1186); conditions: hydroxyurea-induced phospho-Chk1 immunofluorescence imaging, higher = more signal
# [16] = inhibitors of hydroxyurea-induced Chk1 phosphorylation, primary screen, imaging, HeLa, phospho-Chk1 nuclear intensity (AID 1187); conditions: hydroxyurea-induced phospho-Chk1 immunofluorescence imaging, higher = more signal
SMILES,z-score [1],z-score [2],z-score [3],composite z-score [4],z-score [5],z-score [6],z-score [7],z-score [8],z-score [9],composite z-score [10],composite z-score [11],composite z-score [12],z-score [13],z-score [14],z-score [15],z-score [16]
COC(=O)Cn1c(C(=O)N2CCCC2)cc2c1C[C@H]1CN(C(=O)c3ccccc3)[C@@](Cc3ccc(OC)cc3)(C(=O)OC)[C@@H]21,0.101,1.5 (inactive),-2.14 (inactive),-0.632 (inactive),0.259 (inactive),0.569 (inactive),-0.506 (inactive),-0.031 (inactive),-2.1,0.311,0.516 (inactive),0.518,-1.48,-3.21 (inactive),0.847 (inactive),0.487 (inactive)
CCCC=C(CCC)[C@@H](NS(=O)(=O)c1cccc(C(F)(F)F)c1)c1ccc(C(=O)OC)cc1,1.18,0.661 (inactive),0.179 (inactive),-0.237 (inactive),-0.94 (inactive),-0.279 (inactive),-0.0305 (inactive),-0.0262 (inactive),-0.16,0.0506,0.0637 (inactive),0.377,0.551,-1.64 (inactive),0.0948 (inactive),-0.275 (inactive)
CO[C@H]1O[C@H](CO)[C@@H](OC(=O)Nc2ccc3c(c2)OCO3)[C@H](OC(=O)Nc2ccccc2)[C@@H]1OC(=O)Nc1ccccc1,-0.671,-0.328 (inactive),-1.24 (inactive),-0.0612 (inactive),0.345 (inactive),1.13 (inactive),0.399 (inactive),-0.409 (inactive),-0.682,0.319,1.06 (inactive),0.649,-1.76,-5.39 (inactive),0.171 (inactive),0.889 (inactive)
COC(=O)[C@@]1(Cc2ccccc2CN=[N+]=[N-])N=C(c2ccc(OCCCO)cc2)O[C@H]1c1ccccc1N=[N+]=[N-],-0.806,1.49 (inactive),-3.44 (inactive),3.12 (inactive),1.69 (inactive),2.6 (inactive),0.365 (inactive),-0.762 (inactive),-3.59,-0.0095,0.413 (inactive),0.653,-1.94,0.683 (inactive),0.0586 (inactive),0.0586 (inactive)
COc1cc2c(cc1OC)CN(C(=O)[C@H]1[C@@H]3C(=O)O[C@@H](c4ccccc4)[C@@H](c4ccccc4)N3[C@@H](c3ccc(O)cc3)[C@]13C(=O)Nc1ccc(C#CC4(O)CCCCCC4)cc13)CC2,0.496,0.076 (inactive),-0.4 (inactive),-0.543 (inactive),0.89 (inactive),0.087 (inactive),-0.463 (inactive),-0.794 (inactive),1.15,0.364,3.38 (inactive),0.838,-1.51,-1.42 (inactive),-0.0159 (inactive),0.0808 (inactive)
C=CCc1cccc([C@@H]2[C@@H](C)CC[C@H]3C(=O)N4[C@H](c5cccc(CC=C)c5)[C@@H](C)CC[C@H]4C(=O)N23)c1,2.52,-1.2 (inactive),0.778 (inactive),-1.76 (inactive),,1.1 (inactive),0.55 (inactive),-0.184 (inactive),-1.11,-0.187,0.718 (inactive),0.336,-0.729,-3.9 (inactive),,
COc1cc([C@@H]2N[C@H](C(=O)O)Cc3c2[nH]c2ccccc32)cc(OC)c1OC,0.384,-0.61 (inactive),1.39 (inactive),-1.7 (inactive),,-0.8 (inactive),-0.105 (inactive),0.197 (inactive),1.03,-0.227,-0.374 (inactive),0.564,-0.0372,-1.66 (inactive),,
CCN1C(C)=C(C(=O)OC)[C@@H](c2ccccc2)N2C(=O)[C@@]3(C(=O)OC)O[C@@]12[C@@H]1C(=O)N(c2ccccc2)C(=O)[C@@H]13,0.392,-1.07 (inactive),0.839 (inactive),0.295 (inactive),,-0.85 (inactive),-0.631 (inactive),-0.21 (inactive),1.21,-0.18,0.357 (inactive),0.9,-0.425,-0.559 (inactive),,
C[C@H]1COC(=O)[C@H](Cc2ccccc2)NC(=O)[C@@H](C)COC(=O)[C@H](Cc2ccccc2)NC1=O,0.24,-1.23 (inactive),1.04 (inactive),0.063 (inactive),,-1.43 (inactive),0.253 (inactive),-0.156 (inactive),1.28,-0.127,0.767 (inactive),0.342,-0.703,1.01 (inactive),,
CO[C@@H]1COC(=O)[C@H](C)NC(=O)CC=C[C@@H](C)[C@H](OC)COC(=O)[C@H](C)NC(=O)CC=C[C@H]1C,0.542,-0.786 (inactive),0.102 (inactive),0.32 (inactive),,-0.161 (inactive),0.884 (inactive),0.552 (inactive),-0.171,-0.142,-0.479 (inactive),0.132,0.363,0.229 (inactive),,
CCN1C(C)=C(C(=O)OC)[C@@H](c2ccccc2)N2C(=O)[C@](O)(C(=O)OC)[C@@H](c3ccccc3)C(C(C)=O)=C12,-0.267,-2.6 (inactive),1.43 (inactive),-5.15 (inactive),,-1.84 (inactive),-0.891 (inactive),-2 (inactive),0.554,-0.0167,-0.192 (inactive),-1.35,-1.56,-1.27 (inactive),,
CO[C@H]1COC(=O)[C@H](C)NC(=O)CC=C[C@@H](C)[C@H](NS(=O)(=O)c2ccc(C)cc2)COC(=O)[C@@H](OCc2ccccc2)C=C[C@@H]1C,0.618,0.156 (inactive),1.03 (inactive),0.604 (inactive),,1.25 (inactive),0.292 (inactive),0.104 (inactive),0.775,-0.0123,-0.253 (inactive),0.72,-0.569,-1.21 (inactive),,
CCC(=O)[C@]12O[C@@]3([C@@H]4C(=O)OCC[C@@H]41)N(Cc1ccccc1)C(C)=C(C(=O)OC)[C@@H](c1ccccc1)N3C2=O,0.859,-2.74 (inactive),0.83 (inactive),0.0379 (inactive),,-0.704 (inactive),-0.101 (inactive),-0.0892 (inactive),0.95,0.0289,0.195 (inactive),-0.573,1.24,-4.26 (inactive),,
CO[C@H]1COC(=O)CC=C[C@H](C)COC(=O)[C@@H](OCc2ccccc2)C=C[C@@H]1C,-0.103,-0.348 (inactive),1.46 (inactive),-2.5 (inactive),,-1.22 (inactive),0.566 (inactive),0.171 (inactive),0.627,-0.22,0.225 (inactive),0.547,-1.58,1.89 (inactive),,
CO[C@H]1COC(=O)CC=C[C@H](C)[C@@H](OC)COC(=O)[C@H](Cc2ccccc2)NC(=O)CC=C[C@@H]1C,1.26,-0.562 (inactive),1 (inactive),1.09 (inactive),,0.33 (inactive),0.424 (inactive),-1.39 (inactive),0.452,-0.031,-0.254 (inactive),-0.42,0.0429,-0.426 (inactive),,
CO[C@@H]1COC(=O)[C@@H]2CCCN2C(=O)CC=C[C@@H](C)[C@H](OC)COC(=O)[C@@H]2CCCN2C(=O)CC=C[C@H]1C,0.929,-1.45 (inactive),1.31 (inactive),0.319 (inactive),,-0.553 (inactive),1.65 (inactive),0.987 (inactive),0.0475,-0.02,0.284 (inactive),0.352,0.583,-0.507 (inactive),,
CCN1C(C)=C(C(=O)OC)[C@@H](c2ccccc2)N2C(=O)[C@@]3(C(=O)OC)O[C@@]12[C@@H]1C(=O)CCC[C@@H]13,0.584,-0.99 (inactive),1.03 (inactive),-1.39 (inactive),,0.989 (inactive),-0.275 (inactive),-0.0144 (inactive),0.835,0.111,-0.147 (inactive),-1.03,-0.625,-0.386 (inactive),,
CO[C@H]1COC(=O)[C@H](C)NC(=O)CC=C[C@@H](C)[C@H](NS(=O)(=O)c2ccc(C)cc2)COC(=O)CC=C[C@@H]1C,0.072,-1.57 (inactive),1.19 (inactive),-0.253 (inactive),,-0.724 (inactive),0.127 (inactive),-0.244 (inactive),0.945,0.023,-0.132 (inactive),0.407,-0.266,-1.62 (inactive),,
CO[C@H]1COC(=O)[C@@H](C)COC(=O)[C@H](Cc2ccccc2)NC(=O)CC=C[C@H]1C,0.495,-1.05 (inactive),1.06 (inactive),0.234 (inactive),,-1.48 (inactive),0.586 (inactive),0.274 (inactive),0.794,-0.0293,-0.0968 (inactive),0.172,-0.178,0.485 (inactive),,
COc1cccc([C@@H]2[C@@H](C)CC[C@H]3C(=O)N(C)[C@@H](C(C)C)C(=O)N23)c1,0.989,-1.32 (inactive),0.708 (inactive),0.295 (inactive),,0.192 (inactive),0.847 (inactive),0.836 (inactive),1.67,0.258,-0.297 (inactive),0.247,0.451,-0.0898 (inactive),,
C[C@@H]1CC[C@H]2C(=O)N3[C@@H](CC[C@@H](C)[C@@H]3c3cccc(N4CCOCC4)c3)C(=O)N2[C@H]1c1cccc(Br)c1,1.05,-1.89 (inactive),0.328 (inactive),-0.0779 (inactive),,-0.123 (inactive),0.401 (inactive),0.238 (inactive),1.37,-0.111,0.806 (inactive),0.541,0.656,-5.55 (inactive),,
